In publication PMC11006913:
Changes are numbered by the printed parent chain.

Tests used:
Test in all cases: PBM; 200 nM protein, PBS
Conditions in all cases: dsDNA, one strand shown
[1] = biological target: T1, NKX2-4 (Homo sapiens, UniProt Q9H2Z4 175-261, P217L)
T1 sequence: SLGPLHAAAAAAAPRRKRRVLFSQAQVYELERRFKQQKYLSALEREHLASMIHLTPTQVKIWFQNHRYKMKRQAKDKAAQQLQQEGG

[2] = biological target: T2, NKX2-4 (Homo sapiens, UniProt Q9H2Z4 175-261, T231S)
T2 sequence: T1 sequence with L43P, T57S

[3] = biological target: T3, NKX2-4 (Homo sapiens, UniProt Q9H2Z4 175-261)
T3 sequence: T1 sequence with L43P

[4] = biological target: HOXD13 (Homo sapiens, UniProt P35453 263-343, T313R)
[5] = biological target: HOXD13 (Homo sapiens, UniProt P35453 263-343)
[6] = biological target: T4, NKX2-4 (Homo sapiens, UniProt Q9H2Z4 175-261, R246Q)
T4 sequence: T1 sequence with L43P, R72Q

[7] = biological target: HOXD13 (Homo sapiens, UniProt P35453 263-343, T313A)
[8] = biological target: T5, NKX2-6 (Homo sapiens, UniProt A6NCS4 118-204, R150C)
T5 sequence: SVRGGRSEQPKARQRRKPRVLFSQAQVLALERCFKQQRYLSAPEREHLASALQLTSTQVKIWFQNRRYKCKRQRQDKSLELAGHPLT

[9] = biological target: T6, NKX2-6 (Homo sapiens, UniProt A6NCS4 118-204)
T6 sequence: T5 sequence with C33R

[10] = biological target: T7, NKX2-6 (Homo sapiens, UniProt A6NCS4 118-204, F151L)
T7 sequence: T5 sequence with C33R, F34L

[11] = biological target: HOXA2 (Homo sapiens, UniProt O43364 129-215, R185T)
[12] = biological target: HOXA2 (Homo sapiens, UniProt O43364 129-215, R185K)
[13] = biological target: VAX1 (Homo sapiens, UniProt Q5SQQ9 86-172)
[14] = biological target: VAX1 (Homo sapiens, UniProt Q5SQQ9 86-172, T142I)
[15] = biological target: HOXA2 (Homo sapiens, UniProt O43364 129-215, Y150S)
[16] = biological target: HOXA2 (Homo sapiens, UniProt O43364 129-215)
[17] = biological target: VAX1 (Homo sapiens, UniProt Q5SQQ9 86-172, K157R)
Chain of VAX1 (Homo sapiens, UniProt Q5SQQ9 86-172, K157R) (Q5SQQ9 86-172 K157R): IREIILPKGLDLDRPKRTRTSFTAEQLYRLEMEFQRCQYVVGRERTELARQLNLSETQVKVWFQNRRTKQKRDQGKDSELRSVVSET

Chain of HOXD13 (Homo sapiens, UniProt P35453 263-343, T313A) (P35453 263-343 T313A): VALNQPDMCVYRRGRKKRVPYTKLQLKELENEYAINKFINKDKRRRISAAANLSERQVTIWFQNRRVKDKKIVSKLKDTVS
Chain of HOXA2 (Homo sapiens, UniProt O43364 129-215, Y150S) (O43364 129-215 Y150S): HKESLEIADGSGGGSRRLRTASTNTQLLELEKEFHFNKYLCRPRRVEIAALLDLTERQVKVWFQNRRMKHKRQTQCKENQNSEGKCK
Chain of VAX1 (Homo sapiens, UniProt Q5SQQ9 86-172) (Q5SQQ9 86-172): as the sequence (Q5SQQ9 86-172 K157R) above, with R72K counted along it
Chain of HOXA2 (Homo sapiens, UniProt O43364 129-215, R185K) (O43364 129-215 R185K): as the sequence (O43364 129-215 Y150S) above, with S22Y, R57K counted along it
Chain of HOXA2 (Homo sapiens, UniProt O43364 129-215) (O43364 129-215): as the sequence (O43364 129-215 Y150S) above, with S22Y counted along it
Chain of HOXD13 (Homo sapiens, UniProt P35453 263-343) (P35453 263-343): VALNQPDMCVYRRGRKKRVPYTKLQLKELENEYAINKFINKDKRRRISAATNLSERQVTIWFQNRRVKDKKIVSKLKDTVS
Chain of HOXD13 (Homo sapiens, UniProt P35453 263-343, T313R) (P35453 263-343 T313R): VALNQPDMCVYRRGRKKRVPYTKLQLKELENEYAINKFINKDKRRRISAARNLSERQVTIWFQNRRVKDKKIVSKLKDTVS
Chain of HOXA2 (Homo sapiens, UniProt O43364 129-215, R185T) (O43364 129-215 R185T): as the sequence (O43364 129-215 Y150S) above, with S22Y, R57T counted along it
Chain of VAX1 (Homo sapiens, UniProt Q5SQQ9 86-172, T142I) (Q5SQQ9 86-172 T142I): as the sequence (Q5SQQ9 86-172 K157R) above, with T57I, R72K counted along it

CTATTAAC was tested, and the binding signal [1] was 11.7 upbm affinity estimate (log intensity, higher = more binding, comparable within an allelic series), the binding signal [2] was 11.8 upbm affinity estimate (log intensity, higher = more binding, comparable within an allelic series) and the binding signal [3] was 11.6 upbm affinity estimate (log intensity, higher = more binding, comparable within an allelic series). The binding signal [4] was 10.8 upbm affinity estimate (log intensity, higher = more binding, comparable within an allelic series), the binding signal [5] was 12 upbm affinity estimate (log intensity, higher = more binding, comparable within an allelic series) and the binding signal [6] was 11.8 upbm affinity estimate (log intensity, higher = more binding, comparable within an allelic series). The binding signal [7] was 11.8 upbm affinity estimate (log intensity, higher = more binding, comparable within an allelic series).

For CACGCCGC, the binding signal [1] was 9.39 upbm affinity estimate (log intensity, higher = more binding, comparable within an allelic series), the binding signal [2] was 9.34 upbm affinity estimate (log intensity, higher = more binding, comparable within an allelic series) and the binding signal [3] was 9.42 upbm affinity estimate (log intensity, higher = more binding, comparable within an allelic series). For the same sequence, the binding signal [8] was 9.39 upbm affinity estimate (log intensity, higher = more binding, comparable within an allelic series), the binding signal [9] was 9.52 upbm affinity estimate (log intensity, higher = more binding, comparable within an allelic series) and the binding signal [6] was 9.48 upbm affinity estimate (log intensity, higher = more binding, comparable within an allelic series). The binding signal [10] was 9.29 upbm affinity estimate (log intensity, higher = more binding, comparable within an allelic series).

In the case of GCCACGCC, the binding signal [1] is reported as 9.91 upbm affinity estimate (log intensity, higher = more binding, comparable within an allelic series), the binding signal [2] is reported as 9.93 upbm affinity estimate (log intensity, higher = more binding, comparable within an allelic series) and the binding signal [3] is reported as 9.88 upbm affinity estimate (log intensity, higher = more binding, comparable within an allelic series). For the same sequence, the binding signal [11] was 7.26 upbm affinity estimate (log intensity, higher = more binding, comparable within an allelic series), the binding signal [12] was 10.2 upbm affinity estimate (log intensity, higher = more binding, comparable within an allelic series) and the binding signal [6] was 9.85 upbm affinity estimate (log intensity, higher = more binding, comparable within an allelic series). The binding signal [13] was 7.13 upbm affinity estimate (log intensity, higher = more binding, comparable within an allelic series), the binding signal [14] was 7.33 upbm affinity estimate (log intensity, higher = more binding, comparable within an allelic series) and the binding signal [15] was 10.4 upbm affinity estimate (log intensity, higher = more binding, comparable within an allelic series). The binding signal [16] was 7.17 upbm affinity estimate (log intensity, higher = more binding, comparable within an allelic series) and the binding signal [17] was 7.18 upbm affinity estimate (log intensity, higher = more binding, comparable within an allelic series).

For AGGCAGCC, the binding signal [1] was 9.69 upbm affinity estimate (log intensity, higher = more binding, comparable within an allelic series), the binding signal [2] was 9.68 upbm affinity estimate (log intensity, higher = more binding, comparable within an allelic series) and the binding signal [3] was 9.68 upbm affinity estimate (log intensity, higher = more binding, comparable within an allelic series). The binding signal [6] was 9.7 upbm affinity estimate (log intensity, higher = more binding, comparable within an allelic series).
